TDP1 cell noCPT – qHTS for Inhibitors of human tyrosyl-DNA phosphodiesterase 1 (TDP1): qHTS in cells in absence of CPT | DT40 Tdp1-/- hTDP1 cells, no CPT, ATP luminescence, 48 h | Potency, µM (top dose mostly 46.2 µM), most hits filed as inhibitors | 420,000 tested, 15% active | AID 686978, 2013; note: nearly all actives have a fitted effect of over 55% in size
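Luminescent ATP content (CellTiter-Glo) served as the growth readout. Knockout chicken DT40 cells expressing human TDP1 were exposed to compounds without camptothecin for a minimum 48 hr at 37 °C.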
HT1080 IDH1KD tx – toxicity to HT-1080 IDH1 knockdown cells (counter line); AID 686971; Potency, µM (top dose mostly 46.1 µM), usual class: cytotoxic; HT-1080 IDH1 knockdown viability, ATP luminescence, 48 h; 360,000 tested, 2% active
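In this qHTS, HT-1080 cells depleted of IDH1 are exposed for 48 h at 37 °C to compound titrations. Toxicity is scored from CellTiter-Glo luminescence, with DMSO as full viability and medium alone as none.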
DT40 TDP1 CPT – DT40-hTDP1 cell growth loss with CPT. 420,000 tested, 12% active. chicken DT40 Tdp1-/-;hTDP1 cells + 20 nM CPT, ATP luminescence, 48 h. Potency, µM (top dose mostly 46.2 µM), usual class: inhibitors; note: nearly all actives have a fitted effect of over 55% in size
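Chicken DT40 Tdp1-/- cells stably complemented with human TDP1 were seeded at 400 cells/well in medium containing 20 nM camptothecin, exposed to pin-transferred compounds, and grown at 37 °C for at least 48 hr. Viability was read as ATP luminescence.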
HT1080-NT tox – kills 2HG-producing HT-1080-NT fibrosarcoma cells; AID 686970; Potency, µM (series often up to 46.1 µM), most hits filed as cytotoxic; HT-1080-NT fibrosarcoma viability, CellTiter-Glo ATP luminescence, 48 h; 360,000 tested, 1.6% active;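 note: NT is the 2HG producing partner of a matched IDH1 knockdown line; nearly all actives have a fitted effect of over 55% in size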
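Read-out is CellTiter-Glo luminescence after 10 minutes at room temperature, following 48 hours' compound treatment of HT-1080-NT cells (750 cells/well, RPMI, 5% FBS, 37 degrees C).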
IL-1B inflam inh – blocks inflammasome-driven IL-1 beta release | THP-1 LPS/ATP IL-1B secretion, AlphaLISA, 16 h; stronger effect = lower value | activity change, % at 57.5 µM | 360,000 tested, 4.7% active | AID 743279; in the data active = activity change below about -50%; inconclusive = mostly about -30% to -49%
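THP-1 cells pretreated 1 hr with compounds (up to 57.5 uM final), then stimulated with LPS (250 ng/mL final) plus ATP (1.25 mM final); secreted IL-1B measured by AlphaLISA after 16 hr, decreased signal indicating inhibition.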
ELG1 repair inh – inhibitors of ELG1-dependent DNA repair in HEK293T cells. 330,000 tested, 2.3% active. Potency, µM (highest dose often 46.1 µM), hits mostly inhibitors. HEK293T ELG1-luciferase reporter, luminescence, 16 h; DNA damage induced by 5-fluorouridine; note: nearly all actives have a fitted effect of over 55% in size
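Step one: seed 2,000 cells per well. Step two: pin-transfer compound or DMSO alongside 5-fluorouridine. Step three: incubate 16 hr, 37 °C, 5% CO2. Step four: add ONE-Glo, wait 30 min, read luminescence.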
Numbers stand for hits; i = inactive; ? = inconclusive; nt = not tested or not shown; [ ] = remark or other dose. This is a sample that favours compounds with a hit; in the whole collection about 19% have one here. Unless noted, calls come from the whole dose curve; as a rule, active = well fitted curve in the direction sought with a large enough effect; inconclusive = small, poorly fitted or top-dose-only effect, or another doubt; inactive = no such curve, though single readings can be large; an effect the other way counts as inactive or inconclusive.

SMILES	TDP1 cell noCPT	HT1080 IDH1KD tx	DT40 TDP1 CPT	HT1080-NT tox	IL-1B inflam inh	ELG1 repair inh
CCn1c(=O)c(C(=O)CN(C)CC(=O)Nc2ccccc2Br)c(N)n(Cc2ccccc2)c1=O	18µM	i	21µM	i	i	?
COc1ccc(CCNC(=O)c2ccc3c(c2)N(Cc2ccccc2F)C(=O)c2ccccc2S3(=O)=O)cc1OC	10µM	nt	16µM	nt	nt	nt
C/C(=N\NC(=O)C(=O)Nc1ccc(C)cc1)c1ccncc1	9.2µM	i	?	i	i	i
CCOC(=O)c1cnc2ccc(OCC)cc2c1N1CCN(c2cccc(Cl)c2)CC1	8.2µM	nt	16µM	nt	nt	nt
COc1ccccc1CNC(=O)c1sc2nc3n(c(=O)c2c1C)CCC3	i	nt	i	nt	nt	nt
O=C(NCCCN1CCN(c2ccc(F)cc2)CC1)C1COc2ccccc2C1 (stereo not given)	?	nt	23µM	nt	nt	nt
COc1ccc(OCc2nc3c4cc(OC)c(OC)cc4nc(=S)n3[nH]2)cc1	6.51µM	i	6.51µM	i	i	i
Cc1ccc2c(ccc[n+]2CC(=O)c2ccccc2)c1	i	i	?	i	i	i
CCc1noc(C)c1C(=O)N1CCN(c2ccc([N+](=O)[O-])cc2)CC1	?	i	?	i	i	nt
CCOC(=O)N1CCN(C(=O)C2CCCN(S(=O)(=O)c3ccc(OCC)cc3)C2)CC1 (stereo not given)	16.4µM	i	?	i	i	?
O=C(Nc1cc(Cl)ccc1O)c1cc(-c2ccc3c(c2)OCO3)on1	i	nt	i	nt	nt	nt
CCC(C)(C)C1CCc2[nH]nc(C(=O)NC(C)C)c2C1 (stereo not given)	21µM	i	?	i	i	i
O=C(Oc1ccc(NC2=C(Cl)C(=O)c3ccccc3C2=O)cc1)c1ccc([N+](=O)[O-])cc1	7.3µM	i	8.2µM	i	i	?
CNC(=O)c1cccc(NC(=O)c2ccccc2OCc2ccccc2)c1	?	i	?	i	i	i
COC(=O)[C@]1(Cc2ccccc2)N[C@H](c2ccc(-c3cccc(Cl)c3)c(OC)c2)[C@@H]2C(=O)N(C)C(=O)[C@@H]21	10µM	i	13µM	i	?	nt
CCN(CC(=O)Nc1ccc(Cl)c(C(F)(F)F)c1)CC(=O)NC1CCS(=O)(=O)C1 (stereo not given)	?	i	i	i	i	?
CCOc1ccc(NC(=O)C2CCN(S(=O)(=O)c3ccc4c(c3)oc(=O)n4C)CC2)cc1	i	nt	i	nt	nt	nt
OCCCNc1nc(-c2ccccc2)nc2c1oc1ccccc12	?	?	i	i	i	23µM
COc1ccccc1CN(Cc1c(Cl)cccc1Cl)S(=O)(=O)c1ccc(Br)cc1	21µM	nt	16µM	nt	nt	nt
COc1ccc(NS(=O)(=O)c2ccc(N3CCCC3)c(N)c2)cc1	4.6µM	?	5.2µM	i	i	?
O=C(C(=O)N1CCN(c2ccccc2)CC1)c1ccco1	i	i	i	i	i	nt
Cn1cnc([N+](=O)[O-])c1Cl	?	i	?	i	-95	i
COc1cc(NC(=O)CSCc2ccc(Cl)cc2)c(C(=O)O)cc1OC	i	i	i	i	i	i
CCc1ccccc1OC[C@@H](O)CN[C@H]1CCCc2ccccc21	6µM	?	16µM	?	?	i
CCC(NC(=O)c1ccc2nc(Cc3ccc(OC)cc3)oc2c1)c1ccncc1 (stereo not given)	3.7µM	21µM	7.3µM	?	i	?
SMILES	TDP1 cell noCPT	HT1080 IDH1KD tx	DT40 TDP1 CPT	HT1080-NT tox	IL-1B inflam inh	ELG1 repair inh
CCc1ccc(C2c3[nH]c4ccccc4c3CCN2C(=O)c2ccc(=O)n(C)n2)cc1 (stereo not given)	?	?	?	i	i	?
Cc1ccc(C(=O)O[C@H](C(=O)O)[C@H](OC(=O)c2ccc(C)cc2)C(=O)O)cc1	i	i	i	i	i	i
CC(C)(C)C(=O)NNC(=O)c1cc(C(C)(C)C)nn1Cc1ccccc1	i	i	i	i	i	?
N#Cc1ccc(CSc2ccc(S(=O)(=O)N3CCCCCC3)cn2)cc1	29.1µM	i	?	i	i	?
O=[N+]([O-])c1cc(S(=O)(=O)NCCN2CCOCC2)ccc1Sc1nnnn1-c1ccccc1	6.51µM	?	5.8µM	?	-99.8	?
COCc1cc(C)nc(SCC(=O)Nc2ccccc2C)c1C#N	5.8µM	i	7.3µM	i	i	i
